Mdm2-MdmX inh = disrupts the human Mdm2-MdmX interaction; 330,000 tested, 3% active; O15151+Q00987; SaOS-2 split-luciferase Mdm2/MdmX complementation, luminescence; inhibition, % at 8 µM;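 active = inhibition of at least 50% at 8 µM in the primary screen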
Target sequence (O15151 whole entry, looked up): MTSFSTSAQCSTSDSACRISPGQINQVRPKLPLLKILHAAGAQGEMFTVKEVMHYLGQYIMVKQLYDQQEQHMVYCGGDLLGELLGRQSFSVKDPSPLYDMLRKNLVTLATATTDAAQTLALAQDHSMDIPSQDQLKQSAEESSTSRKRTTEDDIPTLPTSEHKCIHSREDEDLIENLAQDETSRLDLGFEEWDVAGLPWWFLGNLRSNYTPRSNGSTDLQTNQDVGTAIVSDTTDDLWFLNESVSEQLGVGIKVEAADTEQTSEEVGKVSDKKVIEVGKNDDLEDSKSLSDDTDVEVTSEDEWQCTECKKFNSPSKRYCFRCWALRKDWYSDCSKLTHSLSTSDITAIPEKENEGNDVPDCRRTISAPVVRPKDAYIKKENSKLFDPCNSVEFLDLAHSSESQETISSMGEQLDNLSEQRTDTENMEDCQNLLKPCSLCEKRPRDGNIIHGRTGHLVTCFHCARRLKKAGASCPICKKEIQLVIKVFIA
Target sequence (Q00987 whole entry, looked up): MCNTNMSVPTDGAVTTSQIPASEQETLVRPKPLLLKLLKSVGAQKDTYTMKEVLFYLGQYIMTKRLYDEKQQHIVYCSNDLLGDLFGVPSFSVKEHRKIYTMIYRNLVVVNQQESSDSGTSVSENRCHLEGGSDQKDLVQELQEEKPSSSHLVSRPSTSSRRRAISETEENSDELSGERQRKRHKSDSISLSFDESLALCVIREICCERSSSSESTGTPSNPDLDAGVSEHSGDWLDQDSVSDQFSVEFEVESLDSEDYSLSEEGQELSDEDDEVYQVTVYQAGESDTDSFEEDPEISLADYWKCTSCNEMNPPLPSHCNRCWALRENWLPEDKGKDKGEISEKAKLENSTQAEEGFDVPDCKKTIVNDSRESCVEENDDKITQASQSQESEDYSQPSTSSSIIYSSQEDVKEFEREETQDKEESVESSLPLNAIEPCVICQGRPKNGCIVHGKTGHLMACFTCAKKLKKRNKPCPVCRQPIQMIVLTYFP
Jurkat NFkB inh = lowers PMA/ionomycin-induced NF-kB signal in Jurkat cells; inhibition, % at 4 µM; PMA/ionomycin-induced NF-kB luciferase reporter, luminescence; AID 435003; 330,000 tested, 0.53% active; in the data active = inhibition above about 50%
697 NFkB inh = lowers PMA/ionomycin-induced NF-kB signal in 697 B cells; 697 B-cell NF-kB luciferase reporter, 16 h; inhibition, % at 4 µM; 330,000 tested, 0.33% active; AID 435022; in the data active = inhibition above about 35%
Beta apoptosis = beta cell apoptosis inhibition; 300,000 tested, 0.8% active; protection from apoptosis, % (no concentration beside the values); INS-1E cytokine-induced death, ATP luminescence, 48 h; percent of positive-control rescue, neutral wells zero;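 active = Every replicate reaches about 75%, or at least half do and their mean reaches it too, limit read from the data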;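 also: higher means more ATP so stronger rescue from cytokine killing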
Gli-Sufu antag = antagonists of Gli-Sufu signaling. Sufu-KO-LIGHT fibroblasts, Gli luciferase reporter luminescence. inhibition, % at 5 µM. 340,000 tested, 0.74% active. AID 588413;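 active = inhibition above about 55%, limit read from the data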
Gli antag conf = confirmation of Gli-SUFU pathway antagonists; shares compounds with Gli-Sufu antag; inhibition, % at 5 µM; Sufu-KO-LIGHT cells, Gli luciferase reporter, luminescence; 2,500 tested, 40% active;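 active = mean inhibition at 5 µM reaching about 45%, limit read from the data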
SufuKO cytotox = cytotoxic in Gli-SUFU antagonist counter-screen; shares compounds with Gli-Sufu antag; Sufu-KO-LIGHT cells cytotoxicity, ATP luminescence; cytotoxicity, % at 5 µM; 2,500 tested, 32% active;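 active = mean cytotoxicity at 5 µM above about 25%, limit read from the data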;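 also: cells exposed to compound overnight for roughly 16 to 18 hours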
Wnt3a counter = counter-screen for Gli-SUFU antagonists: Wnt3a reporter inhibition. Wnt-LIGHT cells, Wnt3a-driven luciferase reporter, luminescence. 2,500 tested, 20% active. inhibition, % at 6.25 µM. shares compounds with Gli-Sufu antag;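 active = mean inhibition above about 25%, limit read from the data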
Hits are given with their value; – = inactive; · = no result shown. This is a sample that favours compounds with a hit; in the whole collection about 4% have one here.

SMILES | Mdm2-MdmX inh | Jurkat NFkB inh | 697 NFkB inh | Beta apoptosis | Gli-Sufu antag | Gli antag conf | SufuKO cytotox | Wnt3a counter
CC(=O)Nc1cc2c3ccccc3n(C)c2cc1[N+](=O)[O-] | · | · | · | · | – | · | · | ·
COCC1CCCCN1C(=O)c1cc(COc2ccc3ncccc3c2)on1 (centres undefined) | – | – | – | 85.9 | 71.8 | 59.3 | – | 33.7
O=C(Nc1cccc(Cl)c1)c1nc[nH]c1C(=O)NCc1ccccc1 | – | – | – | – | – | · | · | ·
Cc1ccc(S(=O)(=O)N2CCCCC2C(=O)NCc2ccco2)cc1 (centres undefined) | – | – | – | – | – | – | – | –
Nc1ccc(Cn2ccc3c4c(N)nc(N)nc4ccc32)cc1 | · | · | · | · | 60.9 | 57.9 | – | 40.6
O=C(NCc1ccc(F)cc1)C1CCN(S(=O)(=O)c2ccc3c(c2)OCCCO3)CC1 | – | – | – | – | – | · | · | ·
CC1CCN(Cc2ccc(-c3nnn(CC(=O)Nc4ccccc4Cl)n3)cc2)CC1 | – | – | – | · | 58 | 73 | 33 | –
O=C1/C(=C\c2ccco2)SC(=S)N1Cc1ccccc1 | – | – | – | – | – | · | · | ·
COc1ccc(Nc2cc(=O)n(C3CCCCC3)c(=O)[nH]2)c(OC)c1 | – | – | – | – | – | · | · | ·
CN(C)S(=O)(=O)NCCNc1ccc(C(F)(F)F)cc1[N+](=O)[O-] | – | – | – | – | 97.8 | – | – | –
Cc1ccc(S(=O)(=O)NNC(=O)c2ccncc2)cc1[N+](=O)[O-] | – | – | – | – | – | · | · | ·
O=C(NCCCc1nc2ccccc2[nH]1)c1cccs1 | – | – | – | – | – | · | · | ·
Cc1ccc(NC(=O)CSCC(=O)NCc2cccc(C(F)(F)F)c2)cc1 | – | – | – | – | – | · | · | ·
CC(C)(C)c1ccc(OCCC(=O)OCC(=O)NCc2ccccc2)cc1 | – | – | – | – | – | · | · | ·
O=C(CNC(=O)c1ccccc1)N/N=C/c1cc(Br)ccc1O | – | – | – | – | – | · | · | ·
CCCn1c(=O)c2c(nc3n2CCCN3CCc2ccccc2)n(C)c1=O | – | – | – | – | – | · | · | ·
O=C(NCCOc1ccccc1)c1ccccc1SCC(=O)N1CCCC1 | – | – | – | – | – | · | · | ·
COc1ccccc1NS(=O)(=O)c1cc(C(=O)NCCCN2CCCC2=O)ccc1C | · | · | · | · | – | · | · | ·
CN1CCN(c2ccccc2/C=N/NC(=O)c2cccnc2)CC1 | – | – | – | – | 66.0 | – | – | –
CN=c1scc(C)n1/N=C/c1ccc(O)cc1 | – | – | – | – | – | · | · | ·
CCOc1ccc2nc(Cl)c(CN(C(=O)c3cnccn3)C3CCCC3)cc2c1 | – | – | – | – | – | · | · | ·
Oc1ccccc1N1CCN(C(=S)Nc2ccc(SC(F)F)cc2)CC1 | – | – | – | – | 76 | – | – | –
O=C(Nc1nc(=O)n(C(=O)c2cccc(C(F)(F)F)c2)s1)c1ccccc1 | – | – | – | – | – | · | · | ·
COc1ccccc1CCNC(=O)c1cc(-c2ccncc2)nc2ccc(Br)cc12 | · | · | · | · | 67 | – | 25 | –
Cc1cc(C(=O)COc2cccnc2[N+](=O)[O-])c(C)n1Cc1cccs1 | – | – | – | – | 70.9 | – | – | 49.1
SMILES | Mdm2-MdmX inh | Jurkat NFkB inh | 697 NFkB inh | Beta apoptosis | Gli-Sufu antag | Gli antag conf | SufuKO cytotox | Wnt3a counter
CN(C)S(=O)(=O)c1ccc(S(=O)(=O)N2CCCC(C(=O)NC3CC3)C2)cc1 (centres undefined) | – | – | – | – | – | · | · | ·
COc1ccc(C(=O)CC(=O)C(=O)Nc2ccc(Cl)cc2)cc1 | · | · | · | – | – | · | · | ·
CCOc1ccc(NS(=O)(=O)c2cc(C(=O)N3CCCC3)ccc2Cl)cc1 | – | – | – | – | – | · | · | ·
CC(C)NC(=O)NC(=O)COC(=O)c1cc[n+]([O-])cc1 | – | – | – | – | – | · | · | ·
COCCC1CCCCN1C(=O)c1cc(COc2ccc(-n3cncn3)cc2)on1 (centres undefined) | – | – | – | 86.5 | 58.1 | 67.5 | – | 39.9
CSCCC(NC(=O)c1ccccc1C)C(=O)O (centres undefined) | – | – | – | – | – | · | · | ·
Cc1ccc(NC(=O)Cc2nn(C)c(=O)c3ccccc23)cc1F | – | – | – | 86 | 67 | 66 | 29 | –
CCOc1ccc(CC(=O)N/N=C(\C)c2cccnc2)cc1OCC | – | – | – | – | – | · | · | ·
COc1ccc(Nc2ncc(C(=O)N3CCN(Cc4ccccc4)CC3)c3ccccc23)cc1 | – | – | – | – | 99.2 | – | – | –
Cc1ccc(C(=O)NC2CCN(Cc3ccccc3)CC2)cc1S(=O)(=O)N1CCOCC1 | – | – | – | – | 61 | – | – | –
COc1ccc(CN2CCCCC2C(=O)Nc2ccc(OC)c(OCC(C)C)c2)cc1OC (centres undefined) | – | – | – | – | 63 | – | 29 | –
CN(C)CCCNC(=O)C[C@H]1C[C@H](C(=O)N2CCOCC2)[C@@]2(C)c3[nH]c4cc(CCC(=O)N(C)C)ccc4c3CCN2C1=O | – | · | – | · | – | · | · | ·
CN(Cc1ccc(OCC(O)CN2CCCCC2)cc1)Cc1ccnc2ccccc12 (centres undefined) | · | · | · | · | 65 | 46 | – | –
Cc1ccccc1NC(=S)N(CCc1c(C)[nH]c2ccc(F)cc12)Cc1ccncc1 | – | – | – | – | 59 | – | 26 | –
CCOC(=O)Cc1csc(NS(=O)(=O)c2ccc(SC)cc2)n1 | – | – | – | – | – | · | · | ·
COC(=O)c1ccc(/C=C/C(=O)c2ccc(OC)cc2)cc1 | – | – | – | – | – | · | · | ·
O=[N+]([O-])c1ccc(N2CCN(C(=S)NCc3ccc(Cl)cc3)CC2)cc1 | – | – | – | 96 | 58 | – | – | –
CC1(C)Cc2cccc(OCC(=O)Nc3ccc(S(N)(=O)=O)cc3)c2O1 | – | – | – | · | – | · | · | ·
O=C(N/N=C\c1cc(Cl)ccc1O)c1ccc(S(=O)(=O)N2CCCCC2)cc1 | – | – | – | 97 | 73 | 78 | 37 | 61
CSc1cccc(NS(=O)(=O)c2ccc3c(c2)CCN3C(C)=O)c1 | – | – | – | – | 71 | 60 | 30 | 27
COc1ccc(OC)c(NC(=O)C2CCN(S(=O)(=O)c3c(C)noc3C)CC2)c1 | – | – | – | – | 94 | – | – | –
CCC1(C)Cc2ccccc2-c2c1c(=O)n(Cc1ccccc1)c1nnnn21 (centres undefined) | – | – | – | – | 75 | – | – | –
CCN(CC)c1nc(-c2ccccc2)nc2ccccc12 | – | – | – | – | – | · | · | ·
COc1cccc(/C(O)=C/c2nc3ccc(C(=O)NCCc4ccc(Cl)cc4)cc3[nH]c2=O)c1 | · | · | · | · | – | · | · | ·

Assay outcomes: PubChem, several laboratories
